Measured values: the supplement of paper PMC11732987, “Enantioselective OTUD7B fragment discovery through chemoproteomics screening and high-throughput optimisation” (Communications Chemistry, 2025)

Key:
Assay in all cases: log2 ratio of Biotin-Ahx-Ub-VS probe labelling (fragment/DMSO); higher = less target engagement (more negative = stronger competition), active = hit call of the paper (q ≤ 0.05, log2 ratio ≤ -1)
Details in all cases: compound concentration: 200 uM; treatment time: 3 h
USP19 = biological target: T1, USP19 (UniProt O94966)
T1 sequence (whole entry): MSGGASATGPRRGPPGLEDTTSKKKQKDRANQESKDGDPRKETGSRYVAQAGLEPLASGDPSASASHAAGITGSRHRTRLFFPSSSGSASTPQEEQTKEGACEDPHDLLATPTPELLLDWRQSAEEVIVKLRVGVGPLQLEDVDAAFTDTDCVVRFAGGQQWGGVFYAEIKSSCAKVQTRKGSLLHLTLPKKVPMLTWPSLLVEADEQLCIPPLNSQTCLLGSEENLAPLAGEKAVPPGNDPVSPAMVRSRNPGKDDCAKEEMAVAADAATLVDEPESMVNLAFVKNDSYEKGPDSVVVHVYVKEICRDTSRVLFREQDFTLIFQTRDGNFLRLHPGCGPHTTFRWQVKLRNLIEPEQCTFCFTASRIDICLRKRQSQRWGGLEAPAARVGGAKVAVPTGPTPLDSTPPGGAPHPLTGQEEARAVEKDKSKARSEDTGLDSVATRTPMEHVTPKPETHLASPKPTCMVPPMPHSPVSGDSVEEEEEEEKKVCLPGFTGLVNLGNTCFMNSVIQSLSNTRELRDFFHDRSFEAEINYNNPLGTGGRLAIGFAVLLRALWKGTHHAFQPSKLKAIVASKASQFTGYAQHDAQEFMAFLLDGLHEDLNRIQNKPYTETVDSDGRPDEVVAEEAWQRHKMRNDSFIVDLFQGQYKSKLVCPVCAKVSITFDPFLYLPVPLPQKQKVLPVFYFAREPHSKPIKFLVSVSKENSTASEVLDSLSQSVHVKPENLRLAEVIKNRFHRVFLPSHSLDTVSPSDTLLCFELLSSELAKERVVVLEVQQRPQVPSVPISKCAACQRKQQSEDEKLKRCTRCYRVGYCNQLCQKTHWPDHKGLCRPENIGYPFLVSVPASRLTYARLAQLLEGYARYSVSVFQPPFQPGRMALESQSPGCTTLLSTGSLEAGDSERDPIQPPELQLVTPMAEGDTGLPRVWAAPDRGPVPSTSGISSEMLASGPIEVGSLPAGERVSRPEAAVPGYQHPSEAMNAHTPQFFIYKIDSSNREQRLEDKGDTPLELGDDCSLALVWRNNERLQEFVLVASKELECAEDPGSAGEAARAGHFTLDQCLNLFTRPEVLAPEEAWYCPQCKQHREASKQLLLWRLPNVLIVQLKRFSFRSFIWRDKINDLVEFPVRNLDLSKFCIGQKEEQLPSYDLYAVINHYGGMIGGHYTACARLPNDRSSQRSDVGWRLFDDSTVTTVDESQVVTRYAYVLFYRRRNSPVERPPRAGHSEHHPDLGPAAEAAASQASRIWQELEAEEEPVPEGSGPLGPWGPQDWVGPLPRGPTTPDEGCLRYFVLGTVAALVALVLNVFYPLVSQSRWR
Method in brief: (§1)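 HEK293T lysate, 495 µg per sample in Tris/CHAPS/IGEPAL buffer with protease inhibitors, was treated in triplicate with fragment at 200 µM or vehicle for 3 h and then with Biotin-Ahx-Ub-VS at 0.5 µM final for 1 h. Labelled DUBs were NeutrAvidin-enriched, digested with LysC and trypsin, and run by diaPASEF LC-MS/MS. Spectronaut label-free quantities were global-median-normalised, and values are average log2 fragment/vehicle ratios by unpaired t-test on proteins with ≥2 unique peptides.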

USP24 = USP24 (UniProt Q9UPU5)
Sequence of USP24 (Q9UPU5 whole entry): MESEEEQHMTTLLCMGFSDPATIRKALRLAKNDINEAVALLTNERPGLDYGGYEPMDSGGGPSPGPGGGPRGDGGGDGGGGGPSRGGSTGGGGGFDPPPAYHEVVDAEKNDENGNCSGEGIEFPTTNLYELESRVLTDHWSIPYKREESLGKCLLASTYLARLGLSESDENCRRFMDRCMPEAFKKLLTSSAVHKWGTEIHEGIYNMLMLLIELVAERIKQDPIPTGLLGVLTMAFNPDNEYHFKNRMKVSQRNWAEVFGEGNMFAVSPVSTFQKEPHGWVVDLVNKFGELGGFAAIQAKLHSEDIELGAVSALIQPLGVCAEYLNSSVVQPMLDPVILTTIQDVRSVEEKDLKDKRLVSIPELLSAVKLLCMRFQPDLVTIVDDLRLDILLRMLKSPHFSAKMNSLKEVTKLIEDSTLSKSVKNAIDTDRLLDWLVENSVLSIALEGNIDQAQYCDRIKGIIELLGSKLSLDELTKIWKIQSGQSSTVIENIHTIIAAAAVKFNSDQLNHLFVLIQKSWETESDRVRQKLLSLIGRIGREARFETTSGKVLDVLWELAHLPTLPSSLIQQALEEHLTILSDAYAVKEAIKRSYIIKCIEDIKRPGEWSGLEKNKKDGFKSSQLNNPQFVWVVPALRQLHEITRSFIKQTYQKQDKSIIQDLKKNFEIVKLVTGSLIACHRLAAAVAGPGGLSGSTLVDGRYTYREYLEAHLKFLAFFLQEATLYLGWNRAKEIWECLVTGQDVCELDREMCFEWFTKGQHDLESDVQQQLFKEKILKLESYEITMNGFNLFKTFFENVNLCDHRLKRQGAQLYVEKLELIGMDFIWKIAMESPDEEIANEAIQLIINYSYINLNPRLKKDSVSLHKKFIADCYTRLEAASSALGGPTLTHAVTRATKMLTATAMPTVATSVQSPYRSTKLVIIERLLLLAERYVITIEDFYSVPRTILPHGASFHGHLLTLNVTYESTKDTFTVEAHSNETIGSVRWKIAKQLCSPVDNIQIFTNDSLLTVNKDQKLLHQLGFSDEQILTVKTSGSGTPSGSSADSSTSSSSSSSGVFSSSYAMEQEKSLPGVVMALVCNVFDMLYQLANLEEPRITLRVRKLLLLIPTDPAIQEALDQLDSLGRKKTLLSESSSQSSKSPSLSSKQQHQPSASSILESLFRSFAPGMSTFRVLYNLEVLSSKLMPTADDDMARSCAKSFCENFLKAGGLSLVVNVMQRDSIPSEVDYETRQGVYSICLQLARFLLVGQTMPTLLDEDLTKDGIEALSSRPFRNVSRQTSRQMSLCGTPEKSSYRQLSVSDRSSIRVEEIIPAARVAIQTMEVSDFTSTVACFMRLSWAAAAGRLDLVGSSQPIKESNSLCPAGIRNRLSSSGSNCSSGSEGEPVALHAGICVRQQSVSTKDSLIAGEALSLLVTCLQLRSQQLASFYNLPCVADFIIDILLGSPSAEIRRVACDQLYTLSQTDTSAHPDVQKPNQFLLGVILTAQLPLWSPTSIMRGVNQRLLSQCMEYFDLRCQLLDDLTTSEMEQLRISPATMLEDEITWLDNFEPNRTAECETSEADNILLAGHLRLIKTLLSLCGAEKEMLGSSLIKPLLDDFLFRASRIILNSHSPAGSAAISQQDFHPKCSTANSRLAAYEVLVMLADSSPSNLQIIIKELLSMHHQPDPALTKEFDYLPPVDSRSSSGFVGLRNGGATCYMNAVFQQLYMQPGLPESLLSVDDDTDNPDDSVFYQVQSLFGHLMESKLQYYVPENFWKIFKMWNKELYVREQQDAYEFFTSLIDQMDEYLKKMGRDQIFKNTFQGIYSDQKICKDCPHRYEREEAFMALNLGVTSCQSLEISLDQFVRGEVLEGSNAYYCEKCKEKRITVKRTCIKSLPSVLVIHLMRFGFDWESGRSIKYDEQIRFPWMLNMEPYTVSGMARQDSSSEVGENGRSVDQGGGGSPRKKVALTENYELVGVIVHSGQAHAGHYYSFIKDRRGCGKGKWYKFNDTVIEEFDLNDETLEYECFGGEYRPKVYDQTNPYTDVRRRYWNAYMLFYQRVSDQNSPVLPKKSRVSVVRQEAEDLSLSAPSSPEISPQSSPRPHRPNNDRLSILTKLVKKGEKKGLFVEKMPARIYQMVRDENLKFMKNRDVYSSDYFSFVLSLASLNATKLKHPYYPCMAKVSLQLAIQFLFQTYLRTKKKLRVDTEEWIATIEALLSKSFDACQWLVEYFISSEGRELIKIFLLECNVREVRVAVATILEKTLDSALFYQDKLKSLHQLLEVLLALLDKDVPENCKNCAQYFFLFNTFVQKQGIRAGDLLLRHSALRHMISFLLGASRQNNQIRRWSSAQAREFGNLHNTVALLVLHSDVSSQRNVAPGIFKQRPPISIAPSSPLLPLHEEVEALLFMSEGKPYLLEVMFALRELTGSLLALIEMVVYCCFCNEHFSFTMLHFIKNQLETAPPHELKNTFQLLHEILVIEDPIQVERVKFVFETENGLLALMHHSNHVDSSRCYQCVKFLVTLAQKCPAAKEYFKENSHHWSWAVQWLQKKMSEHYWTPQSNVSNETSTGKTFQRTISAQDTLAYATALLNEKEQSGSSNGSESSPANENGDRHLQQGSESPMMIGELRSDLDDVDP
Method in brief: as §1

USP25 = biological target: T2, USP25 (UniProt Q9UHP3)
T2 sequence (whole entry): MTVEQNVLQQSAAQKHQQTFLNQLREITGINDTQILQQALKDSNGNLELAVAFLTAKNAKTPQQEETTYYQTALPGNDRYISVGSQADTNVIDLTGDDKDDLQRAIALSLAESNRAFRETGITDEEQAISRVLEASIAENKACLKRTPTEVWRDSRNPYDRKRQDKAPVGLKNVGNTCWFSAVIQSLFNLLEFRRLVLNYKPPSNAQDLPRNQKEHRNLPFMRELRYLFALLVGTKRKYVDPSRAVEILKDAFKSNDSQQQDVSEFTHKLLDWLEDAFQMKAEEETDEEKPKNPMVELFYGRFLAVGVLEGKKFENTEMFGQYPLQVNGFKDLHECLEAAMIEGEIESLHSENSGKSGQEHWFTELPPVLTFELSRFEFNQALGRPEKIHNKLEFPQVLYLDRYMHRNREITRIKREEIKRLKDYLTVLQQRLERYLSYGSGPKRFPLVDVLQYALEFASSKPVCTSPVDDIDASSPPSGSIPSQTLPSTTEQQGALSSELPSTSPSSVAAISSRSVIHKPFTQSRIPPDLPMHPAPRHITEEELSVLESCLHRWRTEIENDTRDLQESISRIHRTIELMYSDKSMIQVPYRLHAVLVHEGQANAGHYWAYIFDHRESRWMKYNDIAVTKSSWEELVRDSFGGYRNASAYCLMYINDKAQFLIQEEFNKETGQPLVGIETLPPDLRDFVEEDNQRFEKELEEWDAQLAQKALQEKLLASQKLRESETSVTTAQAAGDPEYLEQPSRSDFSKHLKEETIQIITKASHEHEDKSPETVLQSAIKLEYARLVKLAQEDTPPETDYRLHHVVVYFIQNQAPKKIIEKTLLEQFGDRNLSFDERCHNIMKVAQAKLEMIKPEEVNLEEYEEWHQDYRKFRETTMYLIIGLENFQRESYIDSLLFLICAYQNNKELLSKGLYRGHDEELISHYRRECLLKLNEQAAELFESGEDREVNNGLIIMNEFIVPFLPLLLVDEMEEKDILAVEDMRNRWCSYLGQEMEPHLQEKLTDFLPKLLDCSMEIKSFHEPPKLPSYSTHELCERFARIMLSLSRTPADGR
Method in brief: as §1

USP28 = biological target: T3, USP28 (UniProt Q96RU2)
T3 sequence (whole entry): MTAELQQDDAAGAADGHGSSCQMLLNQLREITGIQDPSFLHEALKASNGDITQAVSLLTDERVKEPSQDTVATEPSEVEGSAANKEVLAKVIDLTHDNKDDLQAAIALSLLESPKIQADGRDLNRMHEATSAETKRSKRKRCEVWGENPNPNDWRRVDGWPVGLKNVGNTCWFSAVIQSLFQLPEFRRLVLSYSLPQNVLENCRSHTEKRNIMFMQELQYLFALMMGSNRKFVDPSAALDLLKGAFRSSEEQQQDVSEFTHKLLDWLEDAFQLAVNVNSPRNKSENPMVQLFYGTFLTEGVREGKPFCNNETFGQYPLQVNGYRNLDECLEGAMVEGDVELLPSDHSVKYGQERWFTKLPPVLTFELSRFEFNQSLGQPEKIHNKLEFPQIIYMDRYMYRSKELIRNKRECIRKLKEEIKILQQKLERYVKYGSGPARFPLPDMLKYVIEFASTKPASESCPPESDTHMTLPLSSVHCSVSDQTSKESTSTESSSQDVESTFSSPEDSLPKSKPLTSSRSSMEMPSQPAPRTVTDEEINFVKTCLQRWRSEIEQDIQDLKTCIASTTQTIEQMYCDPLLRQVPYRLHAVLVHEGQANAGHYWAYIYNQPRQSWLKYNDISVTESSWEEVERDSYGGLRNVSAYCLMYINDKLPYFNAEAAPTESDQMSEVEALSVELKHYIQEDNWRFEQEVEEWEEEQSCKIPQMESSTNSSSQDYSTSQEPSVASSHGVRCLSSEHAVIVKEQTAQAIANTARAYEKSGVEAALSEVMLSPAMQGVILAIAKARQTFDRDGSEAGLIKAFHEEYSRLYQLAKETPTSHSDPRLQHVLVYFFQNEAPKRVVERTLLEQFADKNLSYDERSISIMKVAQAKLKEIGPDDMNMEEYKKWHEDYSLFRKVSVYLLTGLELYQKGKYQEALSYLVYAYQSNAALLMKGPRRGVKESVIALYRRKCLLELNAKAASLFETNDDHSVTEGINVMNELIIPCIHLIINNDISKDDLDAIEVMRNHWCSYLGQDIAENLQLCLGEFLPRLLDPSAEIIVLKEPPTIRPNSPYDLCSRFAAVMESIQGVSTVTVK
Method in brief: as §1

Measured: log2 ratio of Biotin-Ahx-Ub-VS probe labelling

Cc1ccc(CN(C)C(=O)CCl)o1
inactive: USP19 -0.241 | USP24 -0.411 | USP25 -0.156 | USP28 -0.465
